# Measurements taken from ChEMBL document CHEMBL4296182, “CO-ADD screening of NIH NCI Diversity Set V”.
# For part of these data: Entries with a potency or affinity are not part of this list.
# Legend:
# Staphylococcus aureus = experiment: Antibacterial activity against Staphylococcus aureus MRSA ATCC 43300 (CO-ADD:GP_020); MIC in CAMBH media using NBS plates, by Resazurin F(560/590); format: functional; conditions: Concentration 20 uM, ASSAY_TEST Inhibition of Bacterial Growth, detection method Resazurin, Fluorescence (ex560/em590), MEDIA CAMHB, plate type 384well, CORNING #3640, time 18 hr
# Acinetobacter baumannii = experiment: Antibacterial activity against Acinetobacter baumannii ATCC 19606 (CO-ADD:GN_034); MIC in CAMBH media using NBS plates, by Resazurin F(560/590); format: functional; conditions: Concentration 20 uM, ASSAY_TEST Inhibition of Bacterial Growth, detection method Resazurin, Fluorescence (ex560/em590), MEDIA CAMHB, plate type 384well, CORNING #3640, time 18 hr
# Escherichia coli = experiment: Antibacterial activity against Escherichia coli ATCC 25922 (CO-ADD:GN_001); MIC in CAMBH media using NBS plates, by Resazurin F(560/590); format: functional; conditions: Concentration 20 uM, ASSAY_TEST Inhibition of Bacterial Growth, detection method Resazurin, Fluorescence (ex560/em590), MEDIA CAMHB, plate type 384well, CORNING #3640, time 18 hr
# Klebsiella pneumoniae = conditions: Concentration 20 uM; ASSAY_TEST Inhibition of Bacterial Growth; detection method Absorption (OD600); MEDIA CAMHB; plate type 384well; NBS; CORNING #3640; time 18 hr
# Candida albicans = conditions: 20 µM
# Cryptococcus neoformans = conditions: Concentration 20 uM; ASSAY_TEST Inhibition of Fungal Growth; detection method Resazurin; Absorption (OD600-OD570); plate type 384well; NBS; CORNING #3640
SMILES,Inhibition (Staphylococcus aureus) [%],Inhibition (Acinetobacter baumannii) [%],Inhibition (Escherichia coli) [%],Inhibition (Klebsiella pneumoniae) [%],Inhibition (Candida albicans) [%],Inhibition (Cryptococcus neoformans) [%]
Cc1ccn2c(C(C)O)nnc2c1 (stereo not given),16.33,-15.76,12.13,2.31,-1.79,-15.94
CCCCC[C@H](O)/C=C/[C@@H]1[C@@H](C/C=C\CCCC(=O)O)[C@@H](O)C[C@H]1O.NC(CO)(CO)CO [DINOPROST TROMETHAMINE],12.44,-5.18,11.57,16.21,-0.17,-7.36
C=CCOCCN(CC)CC,-2.28,-4.48,-9.5,7.56,2.62,15.03
CCCCCC(=O)C(=O)c1ccc(O)cc1O,10.4,8.8,-2.2,16.02,6.66,-6.56
CN1CCC=C(C(=O)N2c3ccccc3Sc3ccc(Cl)cc32)C1.O=C(O)CCC(=O)O,8.59,-10,17.87,-0.76,-1.22,-4.64
CC1(C)CCSC(/C=C/c2ccccc2)=N1,5.78,13.91,-1.41,18.54,1.26,-4.58
O=C(Nc1cc(-c2ccccc2)[nH]n1)c1ccc(Cl)cc1,11.18,-15.73,6.31,6.21,8.34,-8.44
CCCc1nc2c(=O)n(C)c(=O)n(C)c2[nH]1,14.39,-13.67,8.23,14.55,2.02,-4.69
CCCN=C(S)Nc1ccccc1,-20.14,-0.42,-3.75,7.36,4.15,1.71
Cc1c(CCO)c(=O)n2n1CCCC2,-14.7,-6.34,-10.48,7.18,-0.03,3.75
Cn1c2c(sc1=O)CCC2,14.81,-10.92,5.93,16.07,2.06,-0.94
O=CN/C=C\c1cc(O)ccc1O,-18.33,-7.5,-8.61,6.52,4.27,7.81
Cc1cc(O)c2c(O)[nH]nc2n1,14.32,-13.07,7.82,1.49,-3.37,-5
COc1ccc2c3c([nH]c2c1)[C@H]1C[C@H]2[C@H](C[C@@H](O)[C@H](OC)[C@H]2C(=O)O)CN1CC3,6.35,2.79,-2.06,4.58,-1.6,-3.05
O=C(c1ccc(O)cc1)c1ccc(C(=O)c2ccc(O)cc2)cc1,20.54,4.24,2.65,14.45,3.86,-7.33
CC1OC1c1ccc(-c2ccc(C3OC3C)cc2)cc1 (stereo not given),3.27,-0.69,9.33,23.63,7.55,-6.65
Nc1ncnc2c1ncn2C1OC(CO)C(O)C1N (stereo not given),-5.5,-14.65,5.58,3.14,-0.11,-5.11
CC(O)(c1ccccc1)C(c1ccccc1)C1CCCCN1 (stereo not given),9.45,13.67,-4.2,13.38,7.26,-3.74
Cc1ccn(C)c(=N)c1,5.26,-6.78,8.42,11.41,2.59,-0.88
NC(=O)c1cc(Br)cc(C2CCCCC2)c1O,12.02,-1.26,2.39,15.38,2.63,-10.76
Cc1cccc(C(O)C(O)c2cccc(C)n2)n1 (stereo not given),7.22,-14.61,8.35,7.91,0.07,-7.77
CN(C)CCCN1c2ccc3ccccc3c2Sc2cccc(Cl)c21,-10.96,0.47,9.47,8.34,0.69,12.55
CC1=CC(=O)C(/C(C)=N/c2ccccc2Cl)C(=O)O1 (stereo not given),7.59,14.34,-12.7,12.66,20.8,0.4
O=C(Nc1ccc(O)c(C(=O)O)c1)Oc1ccccc1,5.63,12.9,-6.34,11.35,5.9,-2.46
CCOc1nc(OCC)c2cnn(C)c2n1,17.13,-11.25,5.79,6.34,3.82,-3.08
